Data on 8 sequences can be found in article PMC7862700, “An all-to-all approach to the identification of sequence-specific readers for epigenetic DNA modifications on cytosine”.

Holding throughout (experiment): DAPPL (digital affinity profiling via proximity ligation, sequencing); 10 mM Tris-HCl pH 7.5, 50 mM NaCl, 1 mM DTT, 4% glycerol, room temperature, 30 min; GST-TFs on glutathione beads, 16-mer random dsDNA library, 0.1% formaldehyde crosslink after washing; high values mean tight binding
Details in all cases: protein: recombinant; tags: N-terminal GST; dsDNA, one strand shown

One assay addresses T1, FLI1 (Homo sapiens, UniProt Q01543 1-452).
T1 sequence: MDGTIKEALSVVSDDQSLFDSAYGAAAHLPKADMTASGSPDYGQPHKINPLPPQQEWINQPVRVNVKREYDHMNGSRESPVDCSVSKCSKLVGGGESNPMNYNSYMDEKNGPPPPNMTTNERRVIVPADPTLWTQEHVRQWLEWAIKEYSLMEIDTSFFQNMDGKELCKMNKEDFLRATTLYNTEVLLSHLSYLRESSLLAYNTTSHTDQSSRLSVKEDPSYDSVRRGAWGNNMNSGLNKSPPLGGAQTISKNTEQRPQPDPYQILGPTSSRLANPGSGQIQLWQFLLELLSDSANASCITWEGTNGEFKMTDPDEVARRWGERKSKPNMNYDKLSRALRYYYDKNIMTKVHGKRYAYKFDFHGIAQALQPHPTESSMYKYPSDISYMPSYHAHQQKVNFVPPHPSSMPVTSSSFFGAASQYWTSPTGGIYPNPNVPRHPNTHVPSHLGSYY
In a few lines:
(§1)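 Binding signal is given per hexamer as its read frequency for a factor divided by its frequency in the tag-only sample. GST-fused human transcription factors were expressed in yeast, captured on glutathione beads, barcoded with DNA and pooled with that sample, then incubated with 200 nmole of a 16-mer random double-stranded DNA library in Tris/NaCl/DTT/glycerol buffer for 30 min at room temperature. The pools were then washed, crosslinked, proximity-ligated, amplified by PCR and sequenced on an Illumina NextSeq500.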

The next assay concerns the target T2, ELK1 (Homo sapiens, UniProt P19419 1-428).
T2 sequence: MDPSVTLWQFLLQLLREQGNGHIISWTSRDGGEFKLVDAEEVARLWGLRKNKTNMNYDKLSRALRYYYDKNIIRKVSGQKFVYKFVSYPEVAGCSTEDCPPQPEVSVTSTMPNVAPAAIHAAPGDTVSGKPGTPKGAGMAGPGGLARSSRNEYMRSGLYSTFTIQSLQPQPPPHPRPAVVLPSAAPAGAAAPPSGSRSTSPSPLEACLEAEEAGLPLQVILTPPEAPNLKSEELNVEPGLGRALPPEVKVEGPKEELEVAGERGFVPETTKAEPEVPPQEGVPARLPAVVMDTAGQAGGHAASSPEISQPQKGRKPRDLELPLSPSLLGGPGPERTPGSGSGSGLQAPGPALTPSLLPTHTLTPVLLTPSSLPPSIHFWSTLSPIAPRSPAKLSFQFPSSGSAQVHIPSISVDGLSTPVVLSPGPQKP
In a few lines:
as §1

Another assay addresses T3, GABPA (Homo sapiens, UniProt Q06546 1-454).
T3 sequence: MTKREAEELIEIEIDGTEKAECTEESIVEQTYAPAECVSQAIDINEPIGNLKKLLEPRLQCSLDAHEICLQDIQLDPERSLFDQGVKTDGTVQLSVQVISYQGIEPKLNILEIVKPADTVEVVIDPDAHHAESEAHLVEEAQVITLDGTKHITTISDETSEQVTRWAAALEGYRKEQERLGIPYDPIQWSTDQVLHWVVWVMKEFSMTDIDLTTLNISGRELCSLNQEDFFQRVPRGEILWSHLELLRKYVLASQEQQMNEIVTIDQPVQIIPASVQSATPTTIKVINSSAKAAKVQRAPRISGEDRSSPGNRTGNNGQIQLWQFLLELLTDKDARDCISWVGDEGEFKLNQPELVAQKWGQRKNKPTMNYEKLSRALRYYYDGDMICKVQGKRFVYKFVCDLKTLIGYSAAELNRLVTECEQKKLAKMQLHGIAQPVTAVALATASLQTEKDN
In a few lines:
as §1

The target in the next assay is T4, ERG (Homo sapiens, UniProt P11308 1-479).
T4 sequence: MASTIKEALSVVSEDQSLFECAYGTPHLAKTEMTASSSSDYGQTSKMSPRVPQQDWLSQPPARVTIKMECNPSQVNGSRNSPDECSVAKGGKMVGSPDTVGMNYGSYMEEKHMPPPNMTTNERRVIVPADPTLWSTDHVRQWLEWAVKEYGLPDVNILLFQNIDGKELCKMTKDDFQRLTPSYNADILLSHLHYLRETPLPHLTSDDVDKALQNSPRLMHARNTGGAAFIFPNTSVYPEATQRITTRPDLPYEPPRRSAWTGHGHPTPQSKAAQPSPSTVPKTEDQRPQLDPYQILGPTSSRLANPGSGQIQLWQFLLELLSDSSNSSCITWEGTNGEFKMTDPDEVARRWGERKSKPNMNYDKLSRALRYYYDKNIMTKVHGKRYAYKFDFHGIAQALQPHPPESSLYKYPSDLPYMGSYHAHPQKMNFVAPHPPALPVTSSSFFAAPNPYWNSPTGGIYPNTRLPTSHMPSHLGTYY
In a few lines: as §1

The target of another assay is ELF1 (Homo sapiens, UniProt P32519 1-619). In a few lines:
as §1

A further assay concerns the target T5, EHF (Homo sapiens, UniProt Q9NZC4 1-300).
T5 sequence: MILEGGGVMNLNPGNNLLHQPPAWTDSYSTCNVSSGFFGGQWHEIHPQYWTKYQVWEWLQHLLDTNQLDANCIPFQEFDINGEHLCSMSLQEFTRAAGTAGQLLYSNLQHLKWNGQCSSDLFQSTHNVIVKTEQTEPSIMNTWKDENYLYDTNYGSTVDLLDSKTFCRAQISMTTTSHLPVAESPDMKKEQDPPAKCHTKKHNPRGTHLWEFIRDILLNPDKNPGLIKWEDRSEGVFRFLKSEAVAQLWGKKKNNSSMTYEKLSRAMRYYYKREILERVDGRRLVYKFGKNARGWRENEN
In a few lines: as §1

A further assay deals with SPI1 (Homo sapiens, UniProt P17947 1-270). In a few lines: as §1
The next assay addresses SPIB (Homo sapiens, UniProt Q01892 1-262). In a few lines: as §1
For another assay, the target named is T6, ELK3 (Homo sapiens, UniProt P41970 1-407).
T6 sequence: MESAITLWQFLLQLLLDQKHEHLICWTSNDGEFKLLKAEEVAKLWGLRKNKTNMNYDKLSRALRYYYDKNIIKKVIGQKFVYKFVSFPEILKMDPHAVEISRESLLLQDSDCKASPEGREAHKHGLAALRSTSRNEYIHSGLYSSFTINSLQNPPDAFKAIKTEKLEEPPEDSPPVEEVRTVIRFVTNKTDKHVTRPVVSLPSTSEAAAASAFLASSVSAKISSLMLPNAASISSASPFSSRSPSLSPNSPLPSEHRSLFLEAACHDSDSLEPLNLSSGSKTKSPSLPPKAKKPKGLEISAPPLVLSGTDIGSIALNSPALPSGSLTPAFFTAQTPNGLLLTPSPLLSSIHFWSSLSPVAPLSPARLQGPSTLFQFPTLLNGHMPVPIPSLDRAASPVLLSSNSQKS
In a few lines:
as §1

SPIB, sequence (Q01892 whole entry): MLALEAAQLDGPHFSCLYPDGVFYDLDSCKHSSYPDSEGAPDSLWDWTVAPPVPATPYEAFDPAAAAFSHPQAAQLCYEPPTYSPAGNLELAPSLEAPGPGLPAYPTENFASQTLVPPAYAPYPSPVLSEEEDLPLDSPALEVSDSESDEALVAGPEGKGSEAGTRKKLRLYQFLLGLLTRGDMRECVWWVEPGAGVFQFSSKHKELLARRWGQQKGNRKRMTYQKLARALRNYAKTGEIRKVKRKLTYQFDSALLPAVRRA
ELF1, sequence (P32519 whole entry): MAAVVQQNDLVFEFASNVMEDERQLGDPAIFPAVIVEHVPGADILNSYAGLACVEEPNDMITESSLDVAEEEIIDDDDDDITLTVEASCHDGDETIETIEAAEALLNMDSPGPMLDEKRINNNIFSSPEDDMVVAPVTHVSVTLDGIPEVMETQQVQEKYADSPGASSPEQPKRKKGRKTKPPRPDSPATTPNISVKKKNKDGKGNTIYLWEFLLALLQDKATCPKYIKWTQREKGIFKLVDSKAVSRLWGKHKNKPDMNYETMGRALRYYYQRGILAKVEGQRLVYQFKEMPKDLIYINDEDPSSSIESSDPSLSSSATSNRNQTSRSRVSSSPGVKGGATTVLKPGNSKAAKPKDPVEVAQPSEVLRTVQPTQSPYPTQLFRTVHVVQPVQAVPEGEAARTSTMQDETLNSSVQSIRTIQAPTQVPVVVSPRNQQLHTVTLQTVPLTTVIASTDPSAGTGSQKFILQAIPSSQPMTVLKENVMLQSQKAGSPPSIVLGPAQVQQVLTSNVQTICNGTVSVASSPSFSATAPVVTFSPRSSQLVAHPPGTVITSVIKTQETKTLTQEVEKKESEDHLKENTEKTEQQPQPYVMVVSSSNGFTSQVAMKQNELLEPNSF

Consider GTTATG, for which the binding signal in the assay with FLI1 is 1.07 fold enrichment (6-mer frequency, TF over GST control); in the assay with ELK1 it was 1.17 fold enrichment (6-mer frequency, TF over GST control); in the assay with GABPA, 1.16 fold enrichment (6-mer frequency, TF over GST control); with ERG, 1.19 fold enrichment (6-mer frequency, TF over GST control); in the assay with ELF1 it was 1.12 fold enrichment (6-mer frequency, TF over GST control); with EHF it was 1.2 fold enrichment (6-mer frequency, TF over GST control). Moreover, the binding signal in the assay with SPI1 is 1.18 fold enrichment (6-mer frequency, TF over GST control); with SPIB, 1.12 fold enrichment (6-mer frequency, TF over GST control); in the assay with ELK3, 1.06 fold enrichment (6-mer frequency, TF over GST control).

As for ATTCTT, the binding signal is 1.48 fold enrichment (6-mer frequency, TF over GST control) in the assay with FLI1; 1.44 fold enrichment (6-mer frequency, TF over GST control) with ELK1; 1.49 fold enrichment (6-mer frequency, TF over GST control) with GABPA; 1.5 fold enrichment (6-mer frequency, TF over GST control) with ERG; 1.51 fold enrichment (6-mer frequency, TF over GST control) in the assay with ELF1; 1.45 fold enrichment (6-mer frequency, TF over GST control) with EHF. In addition, the binding signal in the assay with SPI1 is 1.44 fold enrichment (6-mer frequency, TF over GST control); in the assay with SPIB, 1.56 fold enrichment (6-mer frequency, TF over GST control); with ELK3, 1.61 fold enrichment (6-mer frequency, TF over GST control).

Turning to ACTGAA, the binding signal is 1.07 fold enrichment (6-mer frequency, TF over GST control) with FLI1; 1.27 fold enrichment (6-mer frequency, TF over GST control) with ELK1; 1.24 fold enrichment (6-mer frequency, TF over GST control) in the assay with GABPA; 1.11 fold enrichment (6-mer frequency, TF over GST control) with ERG; 1.2 fold enrichment (6-mer frequency, TF over GST control) with ELF1; 1.1 fold enrichment (6-mer frequency, TF over GST control) with EHF. In addition, the binding signal with SPI1 is 1.23 fold enrichment (6-mer frequency, TF over GST control); with SPIB it was 1.07 fold enrichment (6-mer frequency, TF over GST control); with ELK3, 1.09 fold enrichment (6-mer frequency, TF over GST control).

For GTGTTT, the binding signal in the assay with FLI1 is 1.15 fold enrichment (6-mer frequency, TF over GST control); in the assay with ELK1, 1.19 fold enrichment (6-mer frequency, TF over GST control); with GABPA it was 1.08 fold enrichment (6-mer frequency, TF over GST control); in the assay with ERG, 1.07 fold enrichment (6-mer frequency, TF over GST control); in the assay with ELF1, 1.16 fold enrichment (6-mer frequency, TF over GST control); with EHF, 1.09 fold enrichment (6-mer frequency, TF over GST control). Further, the binding signal with SPI1 was 1.11 fold enrichment (6-mer frequency, TF over GST control); with SPIB, 1.16 fold enrichment (6-mer frequency, TF over GST control); in the assay with ELK3, 1.2 fold enrichment (6-mer frequency, TF over GST control).

For the sequence TGTACT, the binding signal with FLI1 was 1.28 fold enrichment (6-mer frequency, TF over GST control); with ELK1, 1.44 fold enrichment (6-mer frequency, TF over GST control); with GABPA, 1.24 fold enrichment (6-mer frequency, TF over GST control); with ERG it was 1.24 fold enrichment (6-mer frequency, TF over GST control); in the assay with ELF1, 1.35 fold enrichment (6-mer frequency, TF over GST control); with EHF it was 1.3 fold enrichment (6-mer frequency, TF over GST control). In addition, the binding signal is 1.25 fold enrichment (6-mer frequency, TF over GST control) with SPI1; 1.21 fold enrichment (6-mer frequency, TF over GST control) with SPIB; 1.35 fold enrichment (6-mer frequency, TF over GST control) in the assay with ELK3.

Turning to AAATTA, the binding signal with FLI1 is 1.27 fold enrichment (6-mer frequency, TF over GST control); with ELK1, 1.18 fold enrichment (6-mer frequency, TF over GST control); with GABPA, 1.29 fold enrichment (6-mer frequency, TF over GST control); in the assay with ERG it was 1.28 fold enrichment (6-mer frequency, TF over GST control); with ELF1, 1.29 fold enrichment (6-mer frequency, TF over GST control); with EHF, 1.19 fold enrichment (6-mer frequency, TF over GST control). The binding signal with SPI1 was 1.22 fold enrichment (6-mer frequency, TF over GST control); in the assay with SPIB, 1.26 fold enrichment (6-mer frequency, TF over GST control); with ELK3 it was 1.29 fold enrichment (6-mer frequency, TF over GST control).

In the case of TGGCAA, the binding signal with FLI1 was 1.23 fold enrichment (6-mer frequency, TF over GST control); in the assay with ELK1, 1.21 fold enrichment (6-mer frequency, TF over GST control); with GABPA it was 1.22 fold enrichment (6-mer frequency, TF over GST control); with ERG, 1.15 fold enrichment (6-mer frequency, TF over GST control); in the assay with ELF1 it was 1.2 fold enrichment (6-mer frequency, TF over GST control); with EHF it was 1.16 fold enrichment (6-mer frequency, TF over GST control). Moreover, the binding signal with SPI1 was 1.2 fold enrichment (6-mer frequency, TF over GST control); with SPIB, 1.32 fold enrichment (6-mer frequency, TF over GST control); with ELK3 it was 1.11 fold enrichment (6-mer frequency, TF over GST control).

As to GCTATG, the binding signal with FLI1 is 1.16 fold enrichment (6-mer frequency, TF over GST control); in the assay with ELK1, 1.13 fold enrichment (6-mer frequency, TF over GST control); with GABPA it was 1.26 fold enrichment (6-mer frequency, TF over GST control); with ERG, 1.11 fold enrichment (6-mer frequency, TF over GST control); with ELF1 it was 1.22 fold enrichment (6-mer frequency, TF over GST control); with EHF it was 1.21 fold enrichment (6-mer frequency, TF over GST control). For the same sequence, the binding signal in the assay with SPI1 is 1.13 fold enrichment (6-mer frequency, TF over GST control); with SPIB, 1.31 fold enrichment (6-mer frequency, TF over GST control); with ELK3, 1.15 fold enrichment (6-mer frequency, TF over GST control).
